# Assay outcomes deposited in PubChem by several laboratories.
# p47phox inh = p47phox/p22phox peptide binding inhibitors, primary screen, biochemical, uHTS, NADPH oxidase regulatory subunit. inhibition, % at 24.7 µM. AID 1274, 2008. fluorescence polarization, 2 h. actives 0.53% (n = 220,000). Neutrophil cytosol factor 1 (Homo sapiens), P14598;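 active means inhibition above about 30%, limit read from the data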;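 further: 0% = p47phox with labelled peptide and 100% = labelled peptide alone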
# Target sequence (P14598 whole entry, looked up): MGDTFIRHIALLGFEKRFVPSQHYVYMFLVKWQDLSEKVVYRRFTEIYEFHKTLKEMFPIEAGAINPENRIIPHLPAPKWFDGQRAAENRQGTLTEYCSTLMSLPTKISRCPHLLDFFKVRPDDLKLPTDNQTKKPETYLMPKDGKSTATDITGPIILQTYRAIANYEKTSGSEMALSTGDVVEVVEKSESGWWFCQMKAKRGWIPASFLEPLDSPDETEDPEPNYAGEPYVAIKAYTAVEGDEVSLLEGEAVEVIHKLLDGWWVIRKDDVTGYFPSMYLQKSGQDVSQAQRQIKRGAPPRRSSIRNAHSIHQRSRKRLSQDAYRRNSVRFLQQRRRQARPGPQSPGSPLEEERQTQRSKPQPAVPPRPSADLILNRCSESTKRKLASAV
# ZTA counter = counter-screen for EBNA-1 inhibitors: inhibitors of Epstein-Barr virus ZTA; P03206; ZTA-DNA binding, fluorescence polarization; inhibition, % at 11 µM; actives 0.15% (n = 320,000); in the data active means inhibition above about 33%
# Target sequence (P03206 whole entry, looked up): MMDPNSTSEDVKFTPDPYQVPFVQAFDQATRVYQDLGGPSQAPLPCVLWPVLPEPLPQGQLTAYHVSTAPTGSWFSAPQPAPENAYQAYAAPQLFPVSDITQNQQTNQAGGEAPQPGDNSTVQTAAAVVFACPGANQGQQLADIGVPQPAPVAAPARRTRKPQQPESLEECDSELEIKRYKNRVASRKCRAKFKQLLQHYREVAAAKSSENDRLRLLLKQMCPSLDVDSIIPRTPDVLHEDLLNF
# EBNA-1 inh = EBNA-1 DNA-binding inhibitors, primary screen, biochemical, fluorescence polarization; inhibition, % at 14.8 µM; actives 0.34% (n = 300,000); AID 1950, 2009; in the data active means inhibition above about 28%
# aDG glyco act = activators of alpha-DG glycosylation, primary screen, uHTS, Pro5-aDG cells, AlphaScreen; alpha-DG glycosylation AlphaScreen (IIH6); 0% Pro5, 100% B10-LARGE cell signal; activation, % at 10 µM; actives 0.22% (n = 360,000); AID 624168, 2012;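 active means activation of at least 8% versus controls, or a plate z-score of at least 8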;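 further: Pro5 are CHO cells carrying HIG-tagged alpha-DG that lacks glycosylation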
# PG9 Ab binder = binders of HIV-1 gp120 antibody PG9, primary screen, biochemical, TR-FRET; HIV-1 gp120 / PG9 antibody interaction; TR-FRET gp120-PG9 antibody binding; inhibition, % at 6.7 µM; actives 0.43% (n = 360,000); AID 624416, 2012; in the data active means inhibition above about 8.5%
# Rev-erbA mod = modulators of Rev-erb alpha DNA binding, primary screen, biochemical, FITC-DNA, fluorescence polarization, uHTS | Rev-erbα–FITC-DNA binding, 90 min | activity, % at 10 µM | actives 0.79% (n = 370,000) | AID 1259318, 2017;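 active means activity above about 14%, limit read from the data; passing the limit was not always enough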;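 further: 0% = DMSO wells with 35 nM protein and 100% = DMSO wells with 750 nM protein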
# NR1D1 mod conf = modulators of Rev-erb alpha DNA binding, confirmation, biochemical, FITC-DNA, fluorescence polarization, single point | shares compounds with Rev-erbA mod | activation, % at 25 µM | 90 min | actives 61% (n = 3,000) | AID 1259319, 2017;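 active means activation at or above a set limit, or at least 3 SD above the negative control mean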;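 further: 0% = 35 nM protein with DMSO and 100% = 750 nM protein high control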
# RORg DNA counter = modulation of RORgamma DNA binding, dose response, counter-screen for Rev-erb alpha modulator project, biochemical, fluorescence polarization, FITC-DNA; shares compounds with Rev-erbA mod; purified RORgamma protein-FITC-DNA binding; IC50, µM; actives 8% (n = 910);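 active means Compounds whose fitted half-maximal concentration for disrupting protein-DNA binding is below 10 micromolar; the record names Rev-erb in its text, so the target is in doubt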
# Numbers without * were called inactive; nt = no result given. A selection: hits, their analogues and other compounds. The true share with any hit is near 1.9%.
SMILES,p47phox inh,ZTA counter,EBNA-1 inh,aDG glyco act,PG9 Ab binder,Rev-erbA mod,NR1D1 mod conf,others
Clc1ccc(Sc2cnc3ccccc3n2)cc1,6.9,1.2,0.1,0.0,6.2,31.5*,29.5*,
O=C1NC(=O)c2c(Br)c(Br)c(Br)c(Br)c21,nt,nt,nt,-0.2,2.5,395.4*,441.7*,RORg DNA counter=7.53*
Cc1ccc(N2CCN(C(=O)c3ccccc3Br)CC2)c(C)c1,-3.1,3.6,-12.7,0.1,0.1,2.8,nt,
Cn1c(=O)c(Nc2ccc(O)cc2)c2c3c(cccc31)C(=O)c1ccccc1-2,6.5,-5.5,0.7,-0.4,-0.8,174.6*,157.2*,RORg DNA counter=>40
Cc1cc(C)cc(C(=O)OCCCN(C)C2CN(Cc3cn(Cc4ccc([N+](=O)[O-])cc4)nn3)S(=O)(=O)C2)c1 (stereo not given),nt,nt,nt,nt,nt,2.3,nt,
C#CCNC(=O)C[C@H]1C[C@@]2(C(=O)OC)C(=C[C@H](COCc3ccccc3)O[C@@H]2C)N(CCCCCCCC)C1=O,nt,nt,nt,nt,nt,4.6,nt,
Cc1ccc(Cc2c(-c3ccc(Cl)cc3)nc3ccc(Br)cn23)cc1,nt,nt,nt,0.1,5.1,6.2,nt,
COC(=O)c1cc(S(=O)(=O)N2CCCN(C(C)=O)CC2)cn1C,nt,nt,nt,nt,nt,-7.0,nt,
O=C(CCc1c[nH]c2ccccc12)NCCc1ccc(Cl)cc1,nt,0.8,-17.8,-0.1,-0.9,37.2*,35.6*,RORg DNA counter=>40
Nc1ncn([C@@H]2O[C@H](CO)[C@H](O)C2O)c(=O)n1 (stereo not given in full),nt,nt,nt,nt,nt,-0.1,nt,
Cc1sc2ncnc(N3CCC(C(=O)Nc4nc(-c5cccs5)cs4)CC3)c2c1C,nt,-16.9,-12.2,0.2,0.2,6.5,nt,
CCOc1ccc(-c2cc(C(=O)OC)nc3c2c(=O)n(C)c(=O)n3C)cc1,-9.9,6.7,-1.9,0.8,0.6,38.9*,0.3,
Cn1c(SCC(=O)Nc2cccc(F)c2)nnc1-c1cc2ccccc2o1,-18.4,-3.3,-2.5,-0.2,2.1,75.3*,102.3*,RORg DNA counter=>40
CC[C@H](CCCc1ccc(OC)cc1)CCC(=O)N1CCOCC1,nt,nt,nt,nt,nt,-1.9,nt,
COc1ccc(S[C@]2(C(=O)N3CCOCC3)CC(=O)N(C(=O)CCc3ccccc3)[C@@H]2c2ccc(OC)cc2)cc1,nt,nt,nt,nt,nt,-0.4,nt,
COc1cccc(N2CCN(c3ccc4nnc(CCC(=O)Nc5cccc(C(C)=O)c5)n4n3)CC2)c1,nt,9.8,4.1,0.3,-1.5,27.0*,8.2,
Cc1ccnc(NC(=O)CNC(=O)c2sc3ccccc3c2Cl)c1,nt,16.8,7.6,-0.4,5.5,35.2*,6.2,
CCOc1ccc(CNC(=O)C2CCN(c3nnc(C)c4c(C)n(-c5ccc(C)cc5)nc34)CC2)cc1,nt,12.4,-3.8,2.1,2.2,32.6*,33.8*,RORg DNA counter=>40
CC1(C(=O)NS(=O)(=O)c2cccc(Cl)c2)CCN1C(=O)CC1CCCCC1 (stereo not given),nt,nt,nt,-0.2,-1.8,16.4*,3.5,
COc1ccc(-c2c(C(F)(F)F)oc3cc(OCC(=O)Nc4ccccc4C(F)(F)F)ccc3c2=O)cc1OC,31.1*,-21.8,4.1,-0.2,-1.5,37.0*,20.1*,
Fc1ccc(-c2nc3ccc(Br)cn3c2Cc2cccc(Cl)c2)cc1,nt,nt,nt,0.3,5.1,28.0*,14.0*,
CC(=O)c1cc2c(cc1N/C(=N/S(=O)(=O)c1ccc(C)cc1)c1ccc(Cl)cc1)OCO2,1.2,-11.8,7.0,-0.1,-2.1,91.8*,57.3*,RORg DNA counter=>40
C[C@H](NS(=O)(=O)c1ccc([N+](=O)[O-])cc1)C(=O)NCCNC(=O)[C@@H](C)NS(=O)(=O)c1ccc([N+](=O)[O-])cc1,nt,nt,nt,nt,nt,-1.9,nt,
c1ccc(-n2ncc3c(N4CCCCC4)ncnc32)cc1,-14.6,-13.1,5.6,0.5,1.0,-1.2,nt,
O=C(Nc1ccc2nn(-c3ccccc3)nc2c1)c1ccc(Br)o1,-32.8,8.8,17.9,0.4,-11.1,36.6*,26.0*,
SMILES,p47phox inh,ZTA counter,EBNA-1 inh,aDG glyco act,PG9 Ab binder,Rev-erbA mod,NR1D1 mod conf,others
CN(C)c1ccc(C=C2C=C(c3ccccc3)OC2=O)cc1,nt,nt,nt,0.4,-2.4,31.9*,0.5,
O=c1c2cnn(-c3ccccc3)c2nc(-c2cccs2)n1-c1ccc(Br)cc1,-27.0,3.6,1.9,0.1,-0.8,38.0*,4.0,
CCOC(=O)NC[C@@]1(C(=O)OC)CC(=O)N(Cc2ccc(Cl)cc2)[C@@H]1c1ccc(OC)cc1,nt,nt,nt,nt,nt,0.9,nt,
Cc1ccccc1C(C(=O)NCc1ccco1)N(CC1CCCO1)C(=O)Cn1nnc2ccccc21 (stereo not given),4.5,3.0,-11.8,0.4,-1.2,-3.3,nt,
O=S1(=O)c2ccc(Br)cc2OC[C@@H](Cc2ccccc2)N1Cc1cn(Cc2ccc(C(F)(F)F)cc2)nn1,nt,nt,nt,nt,nt,-9.2,nt,
COc1ccc(N2CCN(c3oc(-c4ccc(OC)c(OC)c4)nc3C#N)CC2)cc1,1.3,10.3,9.0,-0.1,0.3,58.0*,-1.4,
CCOC(=O)c1cc(C)nc(SC)c1C#N,-6.8,-21.9,-2.6,0.2,-1.2,-1.0,nt,
C[C@@H]1/C=C/CC(=O)N[C@H](c2ccc3ccccc3c2)[C@H](C)/C=C/CC(=O)N[C@@H]1c1ccc2ccccc2c1,nt,nt,nt,nt,nt,10.4,nt,
CN(C)CCN1C(=O)C(O)=C(C(=O)c2cc3ccccc3o2)C1c1ccccn1 (stereo not given),-14.7,3.2,7.6,nt,nt,nt,nt,
COC(=O)Cn1c(=NC(=O)c2cc(OC)cc(OC)c2)sc2cc(OC)ccc21,3.9,10.3,11.4,0.3,1.8,31.2*,4.8,
C[C@H]1/C=C/CC(=O)N[C@@H](c2ccc3ccccc3c2)[C@@H](C)/C=C/CC(=O)N[C@H]1c1ccc2ccccc2c1,nt,nt,nt,nt,nt,6.9,nt,
COc1ccc(C(=O)Nc2nc3cc4c(cc3s2)OCO4)c(OC)c1,-4.5,1.0,4.6,0.0,5.8,18.7*,11.5*,
Cc1ccc2nc(NCCNC(=O)c3ccccc3)c(C#N)cc2c1,nt,-15.2,-6.9,0.0,1.7,-2.6,nt,
CN(C)c1cc(-c2ccc(Cl)c(Cl)c2)oc(=O)c1Cl,-42.9,-12.6,-1.2,0.1,-0.3,35.7*,-3.5,
O=C(CSc1nnc(-c2ccc3c(c2)OCO3)o1)Nc1c(F)cccc1F,nt,nt,nt,-0.1,-1.1,-7.6,nt,
CC(C)=CC(=O)O[C@@H]1Cc2c(ccc3ccc(=O)oc23)OC1(C)C,nt,nt,nt,0.1,-0.4,25.7*,22.7*,
CSc1nc(C)cc(C)c1C#N,nt,9.1,8.2,0.0,-1.5,-2.1,nt,
N[C@H](C(=O)O)[C@H](O)c1ccc(O)c(O)c1,nt,nt,nt,nt,nt,-43.7,nt,
CC(=O)CC[C@H]1CC[C@]2(CCCN(S(=O)(=O)c3ccccc3)C2)O1,nt,nt,nt,nt,nt,2.0,nt,
COc1ccc(Cn2c(-c3ccc(C)cc3)nc3c(c(=O)c4ccccc4n3C)c2=O)cc1,8.1,-13.7,-6.0,0.2,1.4,26.6*,14.1,
